Values joined by “and” are separate entries in the source; they are usually repeats but may differ in a detail not shown here. Identical values can stand only once. Results filed as inconclusive are left out. Values without a mark were called inactive. Active and inactive are the calls of the source. The call rests on the fitted dose curve; in most records, active means well fitted cell-killing curve with a large enough effect; inconclusive means small, poorly fitted or top-dose-only effect; inactive means flat fitted curve, though single readings scatter.
Test: Cell Viability - NIH 3T3 (AID 541); further: nearly all actives have a fitted effect of over 25% in size;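 on activity change, negative = cytotoxicity: plate controls were DMSO alone for no effect and tamoxifen positive control for full effect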
Details: NIH 3T3 cell viability, qHTS; activity change, negative = cytotoxicity: at 92.2 µM (top of the series)
Text: NIH Chemical Genomics Center [NCGC]
NIH Molecular Libraries Screening Centers Network [MLSCN]
National Institutes of Environmental Health Sciences [NIEHS]
National Toxicology Program [NTP]
We have developed a 1536-well cell-based assay for quantitative high throughput screening (qHTS) against a number of cell lines to determine in vitro cytotoxicity of small molecules. This particular assay uses the NIH 3T3 fibroblast cell line which is established from NIH Swiss mouse embryo.
NCGC Assay Protocol Summary:
The CellTiter-Glo luminescent cell viability assay (Promega) is a homogeneous method to measure the number of viable cells in culture. The end point readout of this assay is based on quantitation of intracellular ATP, an indicator of metabolic activity, using the luciferase reaction. Luciferase catalyzes the oxidation of beetle Luciferin to oxyluciferin and light in the presence of ATP. The luminescent signal is proportional to amount of ATP present.
Using the CellTiter-Glo luminescent cell viability assay, the amount of cellular ATP was measured in the NIH 3T3 cell line with complete culture medium following compound treatment for 40 hours. The assay was performed in opaque white Kalypsys 1536-well plates. In the screen, tamoxifen and doxorubicin were used as positive controls. Library compounds were measured for their ability to cause acute toxicity in the cell line, as reflected by a decrease in intracellular ATP levels, in a concentration-dependent manner. […] AC50 values were determined from concentration-response data modeled with the standard Hill equation.
qHTS protocol for CellTiter Glo NIH 3T3 cellular assay
[Step] [Parameter] [Value] [Description]
1. Reagent; 5 uL; 1000 NIH 3T3 cells/well
2. Time; 5 hr; 37 °C incubation
4. Controls; 23 nL; Tamoxifen 0.34 uM to 100 uM & Doxorubicin 0.02 nM to 100 uM
5. Time; 40 hr; 37 °C incubation
6. Reagent; 5 uL; CellTiter Glo reagent
7. Time; 20 min; Room Temperature
8. Detection; Luminescence; Viewlux plate reader
Keywords: cell viability, cytotoxicity, NIH 3T3 cell line, luminescence, NTPHTS, NTPHTS_NCGC, NIEHS, EPA, DSSTox, MLSMR, MLSCN, NIH Roadmap, qHTS, NCGC
Potency means the concentration at half of the fitted maximal effect.

SMILES	activity change, negative = cytotoxicity	Potency
BrCCBr	-25.3%	
S=C=Nc1cccc2ccccc12	1.16%	
ClC(Cl)(Cl)c1ccccc1	-19.1% and -4.39%	
O=C(O)COc1ccc(Cl)cc1Cl	-11.4% and -12.3%	
CCSC(=O)Cl	-9.03%	
C=CCc1ccc(OC)cc1	3.06%	
CCC[CH2][Sn]([Cl])([Cl])[Cl]	-25.6%	
C=CC(C)=O	-2.38%	
N#CCCCl	-5.02% and -15.1%	
CCOCN(C(=O)CCl)c1c(C)cccc1CC	-155% (active)	
c1nc[nH]n1	-5.84%	
O=C1C(Cl)=C(Cl)C(=O)C(Cl)=C1Cl		31.6 µM (active)
c1ccc(-c2ccccc2)cc1	-5.05%	
CNC(=O)O/N=C/C(C)(C)SC	-9.42%	
OCC1CO1 (stereo not given)	-5.54%	
CCCCOC(=O)c1ccccc1C(=O)OCCCC	-3.85%	
C=CC1CC=CCC1 (stereo not given)	4.42%	
CCN(CC)c1ccccc1	4.17%	
O=NN(CCO)CCO	-23.2%	
Clc1nc(Cl)nc(Nc2ccccc2Cl)n1	-3.86%	

SMILES	activity change, negative = cytotoxicity	Potency
C=CC(=O)OCC	-21.9%	
CC(=O)[O-].CC(=O)[O-].O.O.O.[Pb+2]	11.5% and -1.35%	
CN=C=S	7.36%	
Oc1ccc(Cl)cc1Cl	-8.01%	
Cc1ccc(O)c(C)c1	3.22%	
C=C(Cl)Cl	0.633%	
CC(C)(OO)c1ccccc1	-123% (active)	
CCOc1ccc(N)cc1	-11.8%	
O=[N+]([O-])c1ccc(Cl)c(Cl)c1	-16.5%	
CCNc1nc(Cl)nc(NC(C)C)n1	-18.4%	
O=C=NC1CCCCC1	-1.14% and -2.08%	
C=C(C)C#N	-26.6%	
C[N+](C)(C)Cc1ccccc1	-12.6%	
CCCCCCCC(=O)Cl	5.37%	
NC(=S)Nc1ccccc1	-8.44% and 0.7%	
C=CC(N)=O	5.3% and 3.72%	
C/C=C/c1ccc2c(c1)OCO2	-3.37%	
O=C(Cl)C(Cl)(Cl)Cl	1.81%	
ClC1=C(Cl)C2(Cl)C3C4CC(C5OC45)C3C1(Cl)C2(Cl)Cl (stereo not given)	-20.8%	
C=CC(=C)C	-9.16%	

— PubChem BioAssay (NCATS)
